We go through 42 molecules from PubChem BioAssay AID1645882 (National Center for Advancing Translational Sciences (NCATS), 2021).

Values joined by “and” are separate entries in the source; they are usually repeats but may differ in a detail not shown here. Equal entries are not always repeated. Hit rate of the full screen: of about 16,000 compounds, about 120 (0.75%) were called active. Not shown: some 4% with an inconclusive outcome. The entries come from a sample that favours actives as a whole. Some structures have more than one record in an assay (separate samples or runs), and their calls can disagree. A number with no mark means an inactive call. The call rests on the fitted dose curve; in most records, active means well fitted inhibition curve with a large enough effect; inconclusive means small, poorly fitted or top-dose-only effect; inactive means no such curve, though single readings can be large or run the other way.
Potency means the concentration at half of the fitted maximal effect.

Rap guanine nucleotide exchange factor 3 (Homo sapiens), sequence (O95398 whole entry, looked up): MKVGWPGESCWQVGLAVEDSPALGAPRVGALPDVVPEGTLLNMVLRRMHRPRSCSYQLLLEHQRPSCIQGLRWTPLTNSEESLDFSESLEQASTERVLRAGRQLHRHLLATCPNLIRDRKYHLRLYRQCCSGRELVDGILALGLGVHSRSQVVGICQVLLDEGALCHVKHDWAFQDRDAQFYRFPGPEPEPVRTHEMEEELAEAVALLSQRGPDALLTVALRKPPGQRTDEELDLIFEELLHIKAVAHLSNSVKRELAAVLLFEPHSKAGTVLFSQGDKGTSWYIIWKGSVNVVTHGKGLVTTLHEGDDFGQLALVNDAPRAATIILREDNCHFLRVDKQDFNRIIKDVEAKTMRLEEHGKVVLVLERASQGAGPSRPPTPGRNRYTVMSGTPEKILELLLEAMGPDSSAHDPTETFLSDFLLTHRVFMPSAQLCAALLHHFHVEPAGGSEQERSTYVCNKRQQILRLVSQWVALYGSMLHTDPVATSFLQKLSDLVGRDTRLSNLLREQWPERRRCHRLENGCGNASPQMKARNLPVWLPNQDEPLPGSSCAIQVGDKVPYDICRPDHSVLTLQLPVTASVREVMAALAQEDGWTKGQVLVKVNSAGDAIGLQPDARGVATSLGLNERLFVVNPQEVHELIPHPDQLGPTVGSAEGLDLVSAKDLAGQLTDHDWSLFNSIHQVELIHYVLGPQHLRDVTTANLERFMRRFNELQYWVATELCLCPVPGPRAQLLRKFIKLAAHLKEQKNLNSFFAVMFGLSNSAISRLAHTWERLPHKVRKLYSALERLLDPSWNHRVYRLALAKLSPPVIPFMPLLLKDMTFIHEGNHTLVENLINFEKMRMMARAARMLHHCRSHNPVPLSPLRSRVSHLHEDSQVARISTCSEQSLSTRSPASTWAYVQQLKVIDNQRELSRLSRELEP

The test addresses Rap guanine nucleotide exchange factor 3 (Homo sapiens) (UniProt O95398). As to the kind of experiment: Validation qHTS for antagonist of cAMP-regulated guanine nucleotide exchange factor 3 (EPAC1). Further: nearly all actives have a fitted effect of over 75% in size. As to conditions: EPAC1 Rap1B-BODIPY-GDP exchange, fluorescence; series mostly up to 150 µM; activity change, negative = inhibition: at the top concentration. The method in brief:
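EPAC1 (100 nM) mixed with 250 nM RAP1B-BODIPY-GDP and 50 uM GDP; compounds in concentration series, 5 min at room temperature. Fluorescence (ex 480/em 540 nm) read every 5 min for 30 min; normalized to ATA control and DMSO.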
(In general: Quantitative high-throughput screening tests each substance at several concentrations.)
`O=c1c(-c2ccccc2)coc2cc(O)cc(O)c12`: the Potency is 79.4 µM (active).

For `CN(C)c1ccc(/C=C2\C(=O)Nc3ccccc32)cc1`, the “activity change, negative = inhibition” value was -9.59% [at 75.8 µM].

For `C#CCN(Cc1nc(N2CCOCC2)c2ccc(Cl)cc2n1)Cc1ccco1`, the “activity change, negative = inhibition” value was 18.9%. On the same count and under the same terms, next, `COc1ccc(OC)c(-c2ccnc(-n3ncc(C(=O)N(C)CCc4ccccn4)c3C)n2)c1`: 18.1%. On the same count and under the same terms, next, `COc1ccc(N2C(=O)[C@@H]3C[C@H]2CN3Cc2cccn2-c2ccc(Cl)cn2)c(C)c1`: 12.9%; `Fc1ccc(N2CCN(Cc3ccc4c(c3)CN(Cc3cccn3-c3cccnc3)CCO4)CC2)cc1`: -5.67%. Same read-out and setting: under `O=C(Nc1ccccc1)O[C@@H]1C[C@H]2CCCC(=O)N3CC[C@@H](C1)[C@@H]23` stands -2.16%; under `CC1O[C@@H](O[C@@H]2C(O)C[C@H](O[C@@H]3C(O)C[C@@H](OC4CC[C@@]5(C)C6CC(O)[C@@]7(C)C(C8=CC(=O)OC8)CC[C@@]7(O)C6CC[C@@H]5C4)OC3C)OC2C)CC(O)[C@H]1O` (stereo partly drawn), 14.6%; under `CC(=O)N[C@@H](Cc1c[nH]c2ccccc12)C(=O)O`, 5.4%.

Regarding `O=C[C@H](O)[C@@H](O)[C@H](O[C@H]1O[C@H](CO)[C@@H](O[C@H]2O[C@H](CO)[C@@H](O)[C@H](O)[C@H]2O)[C@H](O)[C@H]1O)[C@H](O)CO`, the Potency entry is “inactive”.

Take `COC(=O)/C(C)=C/CC12OC(C)(C)C3CC(C=C4C(=O)c5cc6c(c(CCC(C)(C)Cl)c5OC431)OC1(C)CCC(=C(C)C)C6C1)C2=O` (stereo not drawn): the “activity change, negative = inhibition” value is 5.06%.

With `Cc1c(C)c2c(c(C)c1O)CCC(C)(CCCC(C)CCCC(C)CCCC(C)C)O2` (stereo not drawn), the “activity change, negative = inhibition” value is -7.36%. The same measure, in the same setting: under `CCC1C(=O)NCCN1Cc1ccc2c(c1)CN(Cc1cc(OC)ccc1OC)CCO2` (stereo not drawn) stands 27.6%; under `Cc1ccc(CN2C[C@H](Sc3ccccn3)C[C@H]2C(=O)Nc2ccc3sc(C)nc3c2)c(C)c1`, 2.23%; under `O=C(c1n[nH]c2c1CCCC2)N1CCOc2ccc(C(O)C3CCCCC3)cc2C1` (stereo not drawn), 1.38%. As to `Cn1cccc1C(=O)N1CCC[C@@]2(CCN(c3ncccn3)C2)C1`, the “activity change, negative = inhibition” value was 15.2%. With `COc1cc(C)c(CN2C[C@H](Sc3ccccn3)C[C@H]2C(=O)N(C)C)cc1C`, the “activity change, negative = inhibition” value was -9.09%.

Consider `CC(=O)Oc1c(-c2ccccc2)oc2c(CC=C(C)C)c3c(c(OC(C)=O)c2c1=O)C=CC(C)(C)O3`, for which the “activity change, negative = inhibition” value was 6.65%. Same read-out and setting: under `O=S(=O)(O)c1cc(I)c(O)c2ncccc12` stands 15.7%; under `CC(Oc1ccccc1)C(=O)NCC1Cc2cc(F)cc(-c3ccccn3)c2O1` (stereo not drawn), 0.154%.

In the case of `CC(=O)CC/C=C(\C)CC/C=C(\C)CC/C=C(\C)CCC=C(C)C`, the “activity change, negative = inhibition” value is 24.4%. On to `Nc1ccc(/C=C/c2ccc(N)cc2S(=O)(=O)O)c(S(=O)(=O)O)c1`, for which the “activity change, negative = inhibition” value was -25.9%. As for `Nc1nc2c(nc(Br)n2C2OC3COP(=O)(O)O[C@@H]3C2O)c(=O)[nH]1` (stereo partly drawn), the “activity change, negative = inhibition” value was 0% [at 75.8 µM]. As to `Nc1ncnc2c1nc(Sc1ccc(Cl)cc1)n2[C@H]1OC2COP(=O)(O)O[C@@H]2C1O` (stereo partly drawn), the Potency is 0.316 µM (active). Consider `COC(=O)c1ccc(CN2CCOc3ccc(C(O)c4cccnc4)cc3C2)cc1` (stereo not drawn), for which the “activity change, negative = inhibition” value was 8.76%. On the same count and under the same terms, under `Nc1ncnc2c1nc(Cl)n2C1OC(CO)C(O)C1O` (stereo not drawn) stands 19.2%; under `O=C(O)CCCc1ccccc1`, 13.7%; under `CC1CC[C@@]2(C(=O)O)CC[C@]3(C)C(=CCC4[C@@]5(C)CCC(O)C(C)(C)C5CC[C@@]43C)C2C1C` (stereo partly drawn), 4.6%. Take `O=S(=O)(c1ccccc1)N1CCC2(CCCN(c3ccccc3)C2)CC1`: the “activity change, negative = inhibition” value is 5.08%. Take `CC(=O)N[C@@H](CSC/C=C(\C)CC/C=C(\C)CC/C=C(\C)CCC=C(C)C)C(=O)O`: the Potency is 56.2 µM (active) and the activity change, negative = inhibition is 32.8% [at 15.3 µM]. For `O=C(OC1Cc2c(O)cc(O)cc2OC1c1cc(O)c(O)c(O)c1-c1c(C2Oc3cc(O)cc(O)c3CC2OC(=O)c2cc(O)c(O)c(O)c2)cc(O)c(O)c1O)c1cc(O)c(O)c(O)c1` (stereo not drawn), the Potency is 63.1 µM (active).

As to `CCC1CN(CCNC(=O)c2ccccc2-n2cccn2)Cc2cc(OC)ccc2O1` (stereo not drawn), the “activity change, negative = inhibition” value is 21.6%.

On to `CCCCCCCCN1[C@@H](CC(=O)O)c2cc(C(F)(F)F)ccc2S1(=O)=O`, for which the “activity change, negative = inhibition” value was 9.17%. On the same count and under the same terms, next, `CCOc1cc(OCC)c(C(=O)CCC(=O)O)cc1OCC`: 19.1%. As to `COc1ccc2c(c1)c(CC(=O)O)c(C)n2Cc1ccc(Cl)cc1`, the “activity change, negative = inhibition” value is -6.29% [at 75.8 µM]. Regarding `CC(C)CCCC(C)C1CCC2C3CC=C4CC(=O)CC[C@@]4(C)C3CC[C@@]12C` (stereo partly drawn), the “activity change, negative = inhibition” value was 15.4%. The same measure, in the same setting: under `COc1ccc2c(c1)[C@@]1(C)CCC[C@](C)(CO)C1CC2` (stereo partly drawn) stands -3.59%.

Regarding `N#C/C(=C\c1ccc(O)c(O)c1)C(=O)NCCc1ccccc1`, the “activity change, negative = inhibition” value was 47.2% [at 75.8 µM]. As to `O=C(O)C1=CC(=C(c2ccc(O)c(C(=O)O)c2)c2ccc(O)c(C(=O)O)c2)C=CC1=O`, the Potency was 56.2 µM (active) and 1.58 µM (active).

For `CC(C)c1ccc2c(c1)CC[C@@H]1[C@@](C)(CN)CCC[C@]21C`, the “activity change, negative = inhibition” value was 10.5%. Still for that read-out and setting: next, `CN(C)C(=O)CCSC(SCCC(=O)O)c1cccc(/C=C/c2ccc3ccc(Cl)cc3n2)c1` (stereo not drawn): -25.4%. Regarding `COc1cccc(Nc2ncc3nc(-c4ccccc4)c(=O)n(Cc4cccs4)c3n2)c1`, the “activity change, negative = inhibition” value was 18.4%.
